Growth data for 8 compounds are collected here from PubChem BioAssay (NCI).

The structures appear in SMILES notation. About 83,000 compounds went through this panel and 20% of them were active in at least one assay; those are over-represented in the sample as a whole.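 The endpoint reported here, percent growth, reads 100 for growth as untreated, 0 for no net growth and -100 for all cells dead.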 Values without a mark were called inactive. Activity calls are given as the source filed them. The calls were made as follows: active = growth percent below 10; inactive = the rest.

Common to all, as to assay: NCI-60 one-dose screen, 48 h (100 = growth as untreated, 0 = no growth, -100 = all killed)
The subject of assay [1] is DU-145 prostate. To be noted: 10 µM unless noted.
For assay [2], the system named is MALME-3M melanoma. To be noted: 10 µM unless noted.
For assay [3], the system named is MDA-MB-231 breast. As to conditions: 10 µM unless noted.
For assay [4], the system named is RXF 393 renal. As to conditions: 10 µM unless noted.
Assay [5] relates to SF-268 CNS. As to conditions: 10 µM unless noted.
For assay [6], the system named is SF-295 CNS. As to conditions: 10 µM unless noted.
Assay [7] has as its system SF-539 CNS. As to conditions: 10 µM unless noted.
Assay [8] has as its system UACC-257 melanoma. To be noted: 10 µM unless noted.
For assay [9], the system named is M14 melanoma. As to conditions: 10 µM unless noted.
The subject of assay [10] is HCT-15 colon. To be noted: 10 µM unless noted.
The subject of assay [11] is HT29 colon. As to conditions: 10 µM unless noted.
In assay [12] the test system is SNB-75 CNS. As to conditions: 10 µM unless noted.
The test system of assay [13] is SNB-19 CNS. To be noted: 10 µM unless noted.
The subject of assay [14] is U251 CNS. To be noted: 10 µM unless noted.
The subject of assay [15] is PC-3 prostate. As to conditions: 10 µM unless noted.
Assay [16] deals with UACC-62 melanoma. As to conditions: 10 µM unless noted.
Assay [17] relates to LOX IMVI melanoma. As to conditions: 10 µM.
The subject of assay [18] is SK-MEL-28 melanoma. As to conditions: 10 µM unless noted.

Turning to `COc1ccc(C(=O)/C=C/c2cc3c(cc2Br)OCO3)cc1S(N)(=O)=O`, the growth was -0.788% (active) in [1]; 23.8% in assay [2]; 23.7% in [3]; -58.2% (active) in assay [4]; 18.1% in assay [5]; -22.8% (active) in assay [6]. The growth in assay [7] is -89.2% (active); in assay [8], 63.6%; in assay [9] it was -71.2% (active); in assay [10], -40.4% (active); in assay [11], 0.446% (active); in assay [12], 2.3% (active). The growth in assay [13] was 6.32% (active); in [14], -95.1% (active); in [15] it was 2.21% (active); in assay [16], 39.2%; in assay [17], -85.5% (active); in [18], 27.6%.

On to `O=C(NNc1nc2cc(F)ccc2n2c(C(=O)N3CCN(C4CC4)CC3)ccc12)c1ncccn1`, for which the growth in [1] is 47.8%; in [2] it was 33.2%; in [3] it was 43.6%; in assay [4] it was 64.8%; in assay [5], 29.9%; in assay [6], -33.9% (active). The growth in assay [7] was 12.9%; in [8], 19.7%; in assay [9], -33% (active); in [10], 10.5%; in assay [11], 39%; in assay [12], 73.3%. In addition, the growth is 30.7% in [13]; 16.8% in assay [14]; 49% in [15]; 9.28% (active) in assay [16]; 13.7% in assay [17]; 30.8% in [18].

On to `NS(=O)(=O)c1ccc(-n2cc(-c3cccc(NC(=O)c4cc(Cl)cc(Cl)c4)c3)nn2)cc1`, for which the growth is 74.6% in [1]; 77.6% in assay [2]; 54.1% in assay [3]; 87.9% in [4]; 43.1% in [5]; 75.6% in [6]. The growth in assay [7] was 70.1%; in assay [8], 83.2%; in [9], 52.4%; in [10], 94.7%; in assay [12], 86.2%; in assay [13], 68.6%. Besides, the growth in assay [14] is -45.9% (active); in [15] it was 69.7%; in assay [16], 69.6%; in assay [17], 2.52% (active); in assay [18], 45.3%.

Consider `O=C(NNc1nc2cc(C(F)(F)F)ccc2n2cccc12)c1cnccn1`, for which the growth in assay [1] is -57.5% (active); in [2] it was -57.2% (active); in assay [3], -66.8% (active); in assay [4], -74% (active); in [5], -53.4% (active); in assay [6], -92.1% (active). Besides, the growth in assay [7] was -83% (active); in assay [8] it was -83.9% (active); in assay [9], -81.9% (active); in assay [10] it was -49.6% (active); in assay [11], 2.58% (active); in assay [12], -69.4% (active). The growth in assay [13] was -56.6% (active); in [14], -95.5% (active); in assay [15], -54.8% (active); in assay [16], -41.1% (active); in assay [17] it was -67% (active); in assay [18] it was -36.8% (active).

In the case of `C/C(=N\Nc1ccc(S(N)(=O)=O)cc1)c1ccc(N=Nc2c(Nc3ccccc3)[nH][nH]c2=O)cc1`, the growth was 13.8% in [1]; -65.9% (active) in assay [2]; -31.3% (active) in assay [3]; -24.1% (active) in [4]; 9.33% (active) in assay [5]; 5.12% (active) in assay [6]. The growth was -77.4% (active) in assay [7]; 5.63% (active) in assay [8]; -62.5% (active) in [9]; 36.7% in [10]; 4.54% (active) in [11]; 21% in assay [12]. Also, the growth in [13] is -5.15% (active); in [14], -46.7% (active); in assay [15] it was 20%; in assay [16], -40.7% (active); in assay [17], -41.2% (active); in assay [18] it was -54.1% (active).

With `NS(=O)(=O)c1ccc(-n2cc(-c3cccc(NC(=O)c4cc(N5CCOCC5)cc(C(F)(F)F)c4)c3)nn2)cc1`, the growth was 83% in [1]; 54.1% in assay [2]; 37.4% in assay [3]; 41.1% in assay [5]; 54% in assay [6]; 19.3% in [7]. Moreover, the growth is 66.3% in assay [8]; 78.8% in [9]; 105% in [10]; 103% in assay [11]; 33.1% in [12]; 40.8% in assay [13]. Also, the growth in assay [14] was 7.62% (active); in assay [15], 70.6%; in assay [16] it was 41.1%; in [17], 46.8%; in assay [18] it was 36.9%.

`Cc1cnc(C(=O)NNc2nc3cc(F)ccc3n3c(C(=O)N4CC5CC(C4)N5)ccc23)cn1`: the growth was 48.8% in assay [1]; 43% in assay [2]; 43.7% in assay [3]; 60.4% in assay [4]; 33.9% in [5]; 11% in assay [6]. The growth in [7] was 8.21% (active); in assay [8], 25.5%; in assay [9] it was -22.8% (active); in assay [10], 32.4%; in assay [11], 41.5%; in [12], 71.6%. Besides, the growth in assay [13] was 35.2%; in assay [14], 22.9%; in assay [15], 47.2%; in assay [17], 16%; in [18] it was 30.3%.

With `NS(=O)(=O)c1ccc(-n2cc(-c3cccc(NC(=O)c4ccc(Cl)c(C(F)(F)F)c4)c3)nn2)cc1`, the growth in assay [1] is 18.3%; in [2] it was 39.9%; in [3], -5.26% (active); in assay [5], 29.4%; in assay [6], 7.53% (active); in assay [7], -38.8% (active). The growth in [8] was 39.1%; in assay [9], 16.2%; in assay [10], 41.6%; in assay [11], 9.41% (active); in assay [12], 5.75% (active); in assay [13], 32.3%. Besides, the growth was -54.8% (active) in [14]; 17.7% in assay [15]; 35% in [16]; -33.3% (active) in [17]; -14.5% (active) in [18].
